The supplement of paper PMC11628255, “Interference of metal ions on the bioluminescent signal of firefly, Renilla, and NanoLuc luciferases in high-throughput screening assays” (Frontiers in Chemistry, 2024)
± gives the standard deviation of the averaged measurements.

System: firefly luciferase (FLuc)
Experiment: residual bioluminescent signal relative to negative (DMSO) control; higher = less interference (more residual luciferase signal)
Protocol: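 Purified luciferase (FLuc 10 nM + 10 uM D-luciferin; NLuc 10 pM + 10 uM furimazine; RLuc 50 pM + 2 uM coelenterazine) in 384-well plates; metal salt pre-incubated with enzyme 10 min at RT, substrate added and luminescence read after 10 min. Signal normalised to plate DMSO negative control (% N_VALUE = x/mean neg *100); triplicate wells at 0.01, 1 and 5 mM salt.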

[1] = metal salt concentration 0.01 mM, HEPES conditions (100 mM HEPES, 5 mM MgSO4, 10 uM ATP, pH 7.5)
[2] = metal salt concentration 0.01 mM, screening conditions (0.5 mM Tris, 50 mM glycine, 0.5 mM EDTA, 5 mM MgSO4, 10 uM ATP, pH 7.6)
[3] = metal salt concentration 1 mM, HEPES conditions (100 mM HEPES, 5 mM MgSO4, 10 uM ATP, pH 7.5)
[4] = metal salt concentration 1 mM, screening conditions (0.5 mM Tris, 50 mM glycine, 0.5 mM EDTA, 5 mM MgSO4, 10 uM ATP, pH 7.6)
[5] = metal salt concentration 5 mM, HEPES conditions (100 mM HEPES, 5 mM MgSO4, 10 uM ATP, pH 7.5)
[6] = metal salt concentration 5 mM, screening conditions (0.5 mM Tris, 50 mM glycine, 0.5 mM EDTA, 5 mM MgSO4, 10 uM ATP, pH 7.6)

SMILES | residual bioluminescent signal [1] [%] | residual bioluminescent signal [2] [%] | residual bioluminescent signal [3] [%] | residual bioluminescent signal [4] [%] | residual bioluminescent signal [5] [%] | residual bioluminescent signal [6] [%]
O=C([O-])[O-].[K+].[K+] [potassium carbonate] | 84.3 ± 17 | 81.3 ± 3 | 83.9 ± 16 | 85.8 ± 6.4 | 67.9 ± 15 | 49.2 ± 8.7
[Cl][Fe][Cl] [iron(II) chloride] | 28.9 ± 6.8 | 108 ± 1.6 | 1.76 ± 0.23 | 0.343 ± 0.046 | 0.814 ± 0.7 | 0.369 ± 0.091
CC#N.CC#N.CC#N.CC#N.F[B-](F)(F)F.[Cu+] [tetrakis(acetonitrile)copper(I) tetrafluoroborate] | 0.543 ± 0.23 | 115 ± 2.9 | 0.407 | 0.474 ± 0.16 | 0.679 ± 0.47 | 0.422 ± 0.36
[Cl][Pt-2]([Cl])([Cl])[Cl].[K+].[K+] [potassium tetrachloroplatinate(II)] | 85 ± 8 | 87.9 ± 6.2 | 3.8 ± 0.62 | 0.659 ± 0.66 | 1.09 ± 0.23 | 0.343 ± 0.12
O.O.O.O.O.O.O.O=S(=O)([O-])[O-].[Mg+2] [magnesium sulfate] | 78.3 ± 4.9 | 71.5 ± 6.5 | 77.4 ± 17 | 68 ± 5.2 | 55.5 ± 13 | 47.7 ± 6.9
[Cl-].[Na+] [sodium chloride] | 102 ± 17 | 104.5 ± 0.25 | 103 ± 19 | 101 ± 5.4 | 92.4 ± 2 | 79.7 ± 3.2
[Cl][Fe]([Cl])[Cl] [iron(III) chloride] | 15.5 ± 8.2 | 1.32 ± 0.63 | 1.09 ± 0.62 | 0.712 ± 0.4 | 1.9 ± 1.9 | 0.29 ± 0.046
